{"source": "PubChem BioAssay (Tox21)", "note": "Unmarked numbers belong to inactive results. Activity calls are given as the source filed them. Calls come from the whole dose curve; as a rule, active = well fitted curve in the direction sought with a large enough effect in the repeat runs; inconclusive = weak or mixed curves; inactive = flat fitted curve, though single readings scatter. % is set by controls: 0 for no effect and ±100 for the full control effect.", "data": [{"experiment": "qHTS assay to test for compound auto fluorescence at 535 nm (green) in HepG2 cells (AID 720675)", "conditions": "green autofluorescence 485/535 nm, 1 h; series mostly up to 91.3 µM", "values": [{"compound": "CC(=O)Nc1ccc(S(=O)(=O)Nc2cc(C)on2)cc1", "outcome": "inactive"}, {"compound": "C=CCn1cc[n+](C)c1", "outcome": "inactive"}, {"compound": "CCCC[O][Al]([O]CCCC)[O]CCCC", "outcome": "inactive"}, {"compound": "CCOC(=O)CC", "outcome": "inactive"}, {"compound": "OCCC(F)(F)C(F)(F)C(F)(F)C(F)(F)C(F)(F)C(F)(F)F", "outcome": "inactive"}, {"compound": "C[n+]1ccccc1/C=N/O", "fluorescence, % of fluorescein control": "-0.126% [at 18.6 µM]"}, {"compound": "c1coc(Cn2cccc2)c1", "outcome": "inactive"}, {"compound": "CCCCC(CC)COC(=O)CC#N", "note": "(configuration not stated)", "outcome": "inactive"}, {"compound": "CC(C)c1cc(C(C)C)cc(C(C)C)c1", "outcome": "inactive"}, {"compound": "CCOC(=O)[C@H](CCc1ccccc1)N[C@H]1CS[C@H](c2cccs2)CN(CC(=O)O)C1=O", "outcome": "inactive"}, {"compound": "COc1cc(OC)cc(OC)c1", "outcome": "inactive"}, {"compound": "O=C(O)COc1ccc2ccccc2c1", "outcome": "inactive"}, {"compound": "Cc1cccc(N)n1", "outcome": "inactive"}, {"compound": "O=C(c1ccccc1)c1cccc(O)c1", "outcome": "inactive"}, {"compound": "CCCCCCCC(=O)N(C)C", "outcome": "inactive"}, {"compound": "CC/C=C\\CCOC(=O)c1ccccc1", "outcome": "inactive"}, {"compound": "CCCOc1ccc(C(=O)OCCN(CC)CC)cc1N", "outcome": "inactive"}]}]}
